Luciferase inh: Photinus pyralis luciferase inhibition | P08659 | purified P. pyralis luciferase, luminescence, biochemical | Potency, µM (top dose mostly 115 µM), usual class: inhibitors | 76,000 compounds, 2.5% hits; note: nearly all actives have a fitted effect of over 65% in size
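Inhibitors were tested against purified firefly luciferase in a biochemical, low-substrate format (both substrates at 10uM) and luminescence measured with a CCD imager.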
GPT2 inhibitor: GPT2 alanine aminotransferase inhibition; Recombinant GPT2, coupled pyruvate oxidase/HRP Amplex Red fluorescence; 100,000 compounds, 0.25% hits; Q8TD30; Potency, µM (series often up to 57.7 µM), hits mostly inhibitors; note: nearly all actives have a fitted effect of over 60% in size
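Fluorescence read-out: pyruvate from GPT2 turnover coupled to pyruvate oxidase, HRP and Amplex Red (0.2mM ThPP, 0.2U/mL PO and HRP, 50uM Amplex final). Substrates 250uM a-KG, 2mM L-alanine; enzyme 10ng/uL; 30 min RT.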
HEK293 tox: HEK 293 cell cytotoxicity; HEK 293 viability, ATP luminescence (CellTiter-Glo), 48-72 h; Potency, µM (highest dose often 115 µM), usual class: inhibitors; 94,000 compounds, 6.6% hits; note: nearly all actives have a fitted effect of over 60% in size
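Viability of HEK 293 cells, plated at 250 cells/well, was judged by cellular ATP after compound treatment for 48 or 72 hr. Luminescence was imaged 10 min after CellTiter-Glo addition at room temperature.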
3T3 cytotox: kills NIH 3T3 cells | NIH 3T3 viability, CellTiter-Glo ATP luminescence, 48-72 h | Potency, µM (highest dose often 96.7 µM), usual class: inhibitors | 94,000 compounds, 4.3% hits | AID 1345082; note: nearly all actives have a fitted effect of over 55% in size
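ATP-dependent luminescence (CellTiter-Glo) served as the viability signal for NIH 3T3 cells treated with compound for 48 or 72 hr at 37 °C.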
hNpr1 antagonist: blocks ANP-stimulated signaling of human Npr1 receptor; P16066; HEK293 hNpr1 GloSensor cGMP, ANP-stimulated luminescence; Potency, µM (highest dose often 46.3 µM), most hits filed as inhibitors; 76,000 compounds, 1.6% hits; AID 1347048; calls by dose curve; note: nearly all actives have a fitted effect of over 60% in size
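Compound pre-incubated 30 min at room temperature on GloSensor-loaded HEK293 cells stably carrying hNpr1 and the pGS-40F cGMP biosensor. Stimulation uses hNppA at 0.1 nM final; luminescence is taken at baseline and 20 min post-agonist.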
Npr1 antag conf: confirmation of human Npr1 natriuretic peptide receptor antagonists; shares compounds with hNpr1 antagonist; HEK293 hNpr1 cGMP GloSensor luminescence, ANP-stimulated; Potency, µM (doses to about 57.6 µM), most hits filed as inhibitors; 1,400 compounds, 76% hits; AID 1347044; calls by dose curve; note: nearly all actives have a fitted effect of over 70% in size
NPR2 antag: selectivity test of Npr1 antagonists against human Npr2 | shares compounds with hNpr1 antagonist | HEK293 hNpr2 GloSensor cGMP luminescence, CNP-stimulated | Potency, µM (titrated, usually from 57.6 µM), hits mostly inhibitors | 1,400 compounds, 67% hits; calls by dose curve; note: nearly all actives have a fitted effect of over 70% in size
FLuc counter: FLuc enzyme inhibition, Npr1 counter-screen | purified FLuc enzyme, luminescence, Km substrate | shares compounds with hNpr1 antagonist | 1,400 compounds, 0.7% hits | Potency, µM (top dose mostly 57.6 µM), most hits filed as inhibitors
GloSensor cGMP: counter-screen for Npr1 antagonists: GloSensor control cell line; shares compounds with hNpr1 antagonist; HEK293 GloSensor cGMP, SNP-stimulated, luminescence; Potency, µM (top dose mostly 57.6 µM), hits mostly inhibitors; 1,400 compounds, 69% hits; calls by dose curve; note: nearly all actives have a fitted effect of over 70% in size
Numbers stand for hits; . = inactive; ? = inconclusive; / = no result given; [ ] = remark or other dose. Sampled rows, rich in hits. Any-hit rate of the full collection: about 10%. Unless noted, calls come from the whole dose curve; as a rule, active = well fitted curve in the direction sought with a large enough effect; inconclusive = small, poorly fitted or top-dose-only effect, or another doubt; inactive = no such curve, though single readings can be large; an effect the other way counts as inactive or inconclusive.

SMILES | Luciferase inh | GPT2 inhibitor | HEK293 tox | 3T3 cytotox | hNpr1 antagonist | Npr1 antag conf | NPR2 antag | FLuc counter | GloSensor cGMP
O=C1N(Cc2cccnc2)C[C@H]2CN(Cc3ccc(C(F)(F)F)cc3)CCN12 | . | . | ? | ? | 10µM | 13µM | 18µM | . | 13µM
NC(=O)Cc1c[nH]c2ncc(-c3ccccc3Oc3ccccc3)cc12 | . | . | ? | ? | 25µM | 35µM | 35µM | . | 20µM
O=C(NCc1ccccc1)c1nc2c(o1)CCN(Cc1c(F)cccc1F)CC2 | . | . | . | ? | . | / | / | / | /
O=C(c1ccc(C(F)(F)F)cc1)N1CCN(C(=O)c2nc3cccnc3n(Cc3ccccc3)c2=O)CC1 | / | . | ? | ? | / | / | / | / | /
COCc1cc(=O)n(CC(=O)Nc2cccc(OC)c2)c(N2CCOCC2)n1 | . | . | . | . | . | / | / | / | /
CCCn1cc2c3c(cccc31)CN(C(=O)c1ccccc1OC)CC2 | . | ? | ? | ? | . | / | / | / | /
Cc1ccc(C(=O)N2CCN(C3CCN(C)C3=O)CC2)cc1C (stereo not drawn) | . | . | . | . | . | / | / | / | /
Clc1cnccc1CN1CCNc2cnc(Oc3ccccc3)cc2C1 | . | . | 89µM | ? | 4µM | 6.3µM | 8.9µM | . | 5µM
COc1ccc(S(=O)(=O)NC[C@H]2COCc3nc4cc(C)ccc4n32)cc1 | . | . | ? | ? | 16µM | 31µM | 31µM | . | 22µM
COc1ccc(CC(=O)Nc2ccc([C@@H](O)[C@H]3COCC(=O)N3Cc3ccc(C(F)(F)F)cc3)cc2)cc1 | . | . | 32µM | ? | . | ? | . | . | .
CC(C)NC(=O)c1cn2cc(-c3ccc(C(F)(F)F)cc3)sc2n1 | / | . | . | . | / | / | / | / | /
CN(Cc1ccc(-n2cccn2)cc1)Cc1nc(Cc2cccc(F)c2)no1 | . | . | ? | . | . | / | / | / | /
COc1ccc(CC(=O)N2CCc3cn(C)c4cccc(c34)C2)cc1 | . | . | ? | ? | . | / | / | / | /
Cc1ccccc1-c1cnc2[nH]cc(CC(=O)NC3CC3)c2c1 | . | . | ? | ? | 14µM | 13µM | 18µM | . | 13µM
COc1ccc(-c2noc(-c3nc(C)no3)n2)cc1F | . | . | . | . | . | / | / | / | /
O=C(c1ccc(-n2ccnc2)cc1)N1CCC(c2[nH]ncc2-c2ccccc2)CC1 | . | . | . | ? | 11µM | 22µM | 22µM | . | .
CNC(=O)c1cc2cc(-c3c(C)noc3C)nc(-c3ccccc3OC)c2o1 | . | . | ? | ? | . | / | / | / | /
COc1ccccc1-n1c(=O)c(C(=O)N2CCN(C(=O)NC3CCCC3)CC2)nc2cccnc21 | / | . | . | . | / | / | / | / | /
O=C(c1cccc(OC2CN(Cc3cccc(F)c3F)C2)c1)N1CCOCC1 | . | . | ? | . | . | / | / | / | /
COc1ccc(-c2cc(N3CCCN(C(=O)c4cccc(Cl)c4)CC3)n[nH]2)cc1 | . | ? | ? | ? | ? | 24µM | 14µM | . | .
COc1ccc(CC(=O)NC2CCN(C(=O)c3ccc(-c4ncccc4C#N)cc3)CC2)cc1 | / | . | . | ? | / | / | / | / | /
Fc1ccc(CN2CCOC[C@H]2c2ncc(-c3ccc(F)cc3F)[nH]2)cc1 | . | . | 79µM | ? | ? | ? | ? | . | ?

Assay outcomes from PubChem BioAssay.
